Measured values: PubChem BioAssay AID504832 (National Center for Advancing Translational Sciences (NCATS), 2011)
The campaign covered roughly 310,000 compounds. About 18,000 (5.8%) were called active. Entries that show only a call come without a potency. Roughly 22% stayed inconclusive and do not appear here. Calls come from the whole dose curve; as a rule, active = well fitted inhibition curve with a large enough effect; inconclusive = small, poorly fitted or top-dose-only effect, or another doubt; inactive = no such curve, though single readings can be large or run the other way. The sample as a whole holds a higher share of actives than the screen did.

Assay: Primary qHTS for delayed death inhibitors of the malarial parasite plastid, 48 hour incubation
Details: P. falciparum luciferase growth in erythrocytes; series mostly up to 28.7 µM
Summary of the method: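 Luciferase-expressing P. falciparum in infected erythrocytes (2% hematocrit, 0.1% parasitemia final) in RPMI 1640/0.5% Albumax were exposed to compound for 48 hours at 37 C, 5% CO2; growth read as luminescence.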
Potency is the fitted concentration of half-maximal effect.

Row | Compound | Potency
1 | O=C(COc1cccc2ccccc12)Nc1cc(S(=O)(=O)N2CCOCC2)ccc1N1CCOCC1 | 11.7 µM (active)
2 | O=C(CN(C(=O)CCC(=O)Nc1nccs1)c1ccc(F)cc1)NCc1ccc2c(c1)OCO2 | inactive
3 | O=C(C1CCC(=O)N(C2CC2)C1)N1CCN(c2ccc(Cl)cc2)CC1 (stereo not given) | inactive
4 | CCC(C)Sc1nc2c(cnn2-c2ccc(F)cc2)c(=O)[nH]1 (stereo not given) | inactive
5 | CCC(c1nnnn1C1CCCC1)N1CCN(C(=O)c2ccco2)CC1 (stereo not given) | 8.28 µM (active)
6 | NS(=O)(=O)c1ccc(CCNC(=O)CCCn2c(SCC(=O)N3CCCC3)nc3ccsc3c2=O)cc1 | inactive
7 | CCCCn1c(N)c(N(Cc2ccccc2OC)C(=O)COc2cc(C)ccc2Cl)c(=O)[nH]c1=O | inactive
8 | O=C(CN1CCOC1=O)N1CCCC(Nc2ccc(F)c(F)c2)C1 (stereo not given) | inactive
9 | O=C(O)/C=C/c1cn(-c2ccccc2)nc1-c1cccs1 | inactive
10 | O=C(CSc1nc2ccccc2[nH]1)N/N=C/C=C\c1ccccc1[N+](=O)[O-] | inactive
11 | CCOC(=O)c1sc(N)c(C#N)c1COC(=O)C1=COCCO1 | inactive
12 | Clc1cccc(Cl)c1OCCOCCNCc1ccccc1 | inactive
13 | Cc1nc2c(c(=O)n1Cc1ccco1)c1nc3ccccc3nc1n2Cc1ccccc1 | 9.28 µM (active)
14 | COCCNC(=O)c1onc(CSc2cccc(C)c2)c1C(=O)O | inactive
15 | O=C(Nn1cc(C(=O)N2CCN(c3ccccc3F)CC2)c2ccccc2c1=O)c1cnccn1 | 10.4 µM (active)
16 | Cc1cc(N2C(=O)C(O)=C(C(=O)c3ccc(C)o3)C2c2ccc(OCc3ccccc3)cc2)no1 (stereo not given) | inactive
17 | COc1cccc(CNC(=O)COc2cc(O)c3c(c2)OC(C)(C)CC3=O)c1 | inactive
18 | Cn1c(=O)c2c(ncn2CC(=O)N2CCN(c3ccccc3)CC2)n(C)c1=O | inactive
19 | Cc1ccc(C(C(=O)NCC2CCCO2)N(C(=O)c2snc(C(N)=O)c2N)c2ccc(C(C)C)cc2)o1 (stereo not given) | 9.28 µM (active)
20 | CCOc1cccc(SCc2noc(C(=O)NC(C)C)c2C(=O)O)c1 | inactive
21 | Cc1ccc(NC(=O)Nc2ccccc2)c(Br)c1 | inactive
22 | Cc1ccccc1C(=O)NC(=S)Nc1ccc(N2CCN(C(=O)c3ccccc3)CC2)cc1 | inactive
23 | CC(=O)c1nn(-c2cccc(C(F)(F)F)c2)c(=O)[nH]c1=O | inactive
24 | N#CCCN(C(=O)COC(=O)c1ccc(S(=O)(=O)N2CCCCCC2)cc1)c1ccccc1 | inactive
25 | CCc1ccccc1S(=O)(=O)Cc1ccc(C(=O)NCCc2ccccc2)o1 | inactive

Row | Compound | Potency
26 | COc1ccc(NC(=O)CCS(=O)(=O)c2cc3c(cc2Cl)NC(=O)CO3)cc1OC | inactive
27 | Cc1cc(C)c(C#N)c(SCc2ccc3c(c2)OCO3)n1 | inactive
28 | CC1=C(C(=O)OC2CCCCC2)C(c2ccccc2F)NC(=O)N1 (stereo not given) | inactive
29 | COc1ccccc1N1CCN(C(=O)c2c(-c3c(Cl)cccc3Cl)noc2C)CC1 | 10.4 µM (active)
30 | O=S(=O)(NC1CCCCC1N1CCC(O)CC1)c1ccc(Cl)cc1 (stereo not given) | inactive
31 | Cc1cc(C)cc(NC(=O)C2CCCN2S(=O)(=O)c2cccc3cccnc23)c1 (stereo not given) | inactive
32 | Cc1cccc(CN2CCC(CNC(=O)Nc3ccc(F)c(Cl)c3)CC2)c1 | 10.4 µM (active)
33 | CCC(C(=O)N1CCN(S(=O)(=O)c2sc(C(=O)O)c(C)c2C(=O)O)CC1)c1ccccc1 (stereo not given) | inactive
34 | O=S(=O)(c1ccccc1)N(Cc1cccc(F)c1)c1ccccc1 | inactive
35 | CCCCNC(=O)C1CCCN(S(=O)(=O)c2ccc(S(=O)(=O)NCC(C)C)cc2)C1 (stereo not given) | inactive
36 | COc1ccc2c(c1)C(NS(=O)(=O)OCC(Cl)(Cl)Cl)CCC2 (stereo not given) | inactive
37 | COc1cc(N2CCCC2)c(OC)cc1/C=C(/C#N)c1cccc(Br)c1 | 14.7 µM (active)
38 | CC1c2nc3ccccc3n2C(CC(=O)NCCCN2CCOCC2)C(=O)N1Cc1ccccc1 (stereo not given) | inactive
39 | NC(=O)c1oc2ccccc2c1NC(=O)Cc1ccccc1 | inactive
40 | Cc1cc(S(=O)(=O)NC2CCCC2)ccc1-n1cnnn1 | inactive
41 | CCOc1cccc(=NC2CCCCC2)c2c(C)[nH]c(C)c12 | 2.33 µM (active)
42 | COc1ccccc1CN(C)c1nnnn1-c1ccccc1 | inactive
43 | COc1ccccc1C(C)NC(=O)Cc1ccsc1 (stereo not given) | inactive
44 | CSc1ccccc1NC(=O)c1ccc2c(c1)CCN2S(C)(=O)=O | inactive
45 | Cc1n[nH]c(=O)n1-c1ccc(Oc2ccccc2)cc1 | inactive
46 | CN(Cc1ccccc1)C(=O)C(=O)c1cn(CC(=O)N2CCCC2)c2ccccc12 | inactive
47 | CCc1ccc(N2CC(C(=O)N3CCCCCC3)CC2=O)cc1 (stereo not given) | inactive
48 | OC(COc1ccc(F)cc1Cl)CN1CCc2ccccc2C1 (stereo not given) | inactive
49 | O=C(NCc1ccc2c(c1)OCO2)C1CCCN(S(=O)(=O)c2cccs2)C1 (stereo not given) | 9.28 µM (active)
50 | CCC(=O)Nc1ccccc1C(=O)N1CCN(Cc2ccccc2)CC1 | inactive

Row | Compound | Potency
51 | O=C(/C=C/c1ccccc1)c1ccccc1O | inactive
52 | COc1ccc(CNC(=O)c2ccc3oc(C(C)C)nc3c2)cc1 | inactive
53 | Cc1ccc(CCN2CC(C(=O)NCCc3ccccc3)CC2=O)cc1 (stereo not given) | inactive
54 | COc1ccc(-c2[nH]ncc2CN(C)Cc2c(C)n[nH]c2C)c(OC)c1 | inactive
55 | CC(OC(=O)C1CC(=O)N(Cc2ccccc2)C1)C(=O)Nc1ccccc1[N+](=O)[O-] (stereo not given) | inactive
56 | CN1C(=O)C2(OCCCO2)c2cc(Cl)ccc21 | inactive
57 | CCCCCOc1ccc(/C=C/C(=O)NCCc2nc3ccccc3[nH]2)cc1OC | 10.4 µM (active)
58 | O=S(=O)(c1ccccc1)N1CCC(c2ccccc2)CC1 | inactive
59 | CC(=O)Nc1cccc(-c2csc(Nc3cccc(C)n3)n2)c1 | inactive
60 | CCCCc1ccc(NC(=S)NCCCN2CCOCC2)cc1 | inactive
61 | COc1ccccc1-n1c(SCC(=O)Nc2cccc(C(=O)O)c2)nnc1-c1ccccc1O | inactive
62 | COc1ccc2c(C)cc(SCC(=O)NCC3CCCO3)nc2c1 (stereo not given) | inactive
63 | Cc1nc(NC(=O)c2cccc(Cl)c2)sc1-c1csc(Nc2cccc(Cl)c2)n1 | 8.28 µM (active)
64 | CCCCN(C)CCC(=O)Nc1ccc(Cl)cc1 | inactive
65 | CCOc1ccc(-c2n[nH]c(C)c2-c2ccccn2)c(O)c1 | inactive
66 | COc1ccc2ccccc2c1/C=N/NC(=O)c1cc(C)[nH]n1 | inactive
67 | COc1ccc(CNC(=O)CSc2n[nH]c(N)n2)cc1OC | inactive
68 | Cc1ccc(S(=O)(=O)NCCC(=O)Nc2cccc(S(N)(=O)=O)c2)cc1C | inactive
69 | Cc1ccc(S(=O)(=O)NCCC(=O)NC2CCN(Cc3ccccc3)CC2)cc1 | inactive
70 | Cc1ccc(/C([O-])=C(/C(=S)NCc2ccco2)[n+]2ccccc2)cc1[N+](=O)[O-] | 10.4 µM (active)
71 | COc1ccccc1CCCNC(=O)C1CCC(=O)N(CCN2CCOCC2)C1 (stereo not given) | inactive
72 | CN(C(=O)COC(=O)CCCc1c[nH]c2ccccc12)c1c(N)n(Cc2ccccc2)c(=O)[nH]c1=O | inactive
73 | CN(CC(=O)Nc1ccc(Cl)cc1)C(=O)c1ccc(COc2ccccc2)cc1 | inactive
74 | CCCc1nnc(NC(=O)CCC(=O)N2CCN(S(=O)(=O)c3ccc(OC)cc3)CC2)s1 | inactive
75 | FC(F)(F)c1cnc(Oc2ccccc2-c2nnc(-c3ccc(Cl)cc3)o2)c(Cl)c1 | 4.15 µM (active)

Row | Compound | Potency
76 | O=C(Nc1ccccc1F)c1ccccc1-c1ccccc1 | inactive
77 | Cc1c(C(C)(C)O)[nH]c2ccc(C#N)cc12 | inactive
78 | O=C(OCC1OC(Oc2ccc(O)cc2)C(O)C(O)C1O)c1ccccc1 (stereo not given) | inactive
79 | O=C(c1ccc2nc(N3CCOCC3)sc2c1)N1CCN(c2ccc(Cl)cc2)CC1 | inactive
80 | CCOC(=O)c1ccccc1NC(=O)COC(=O)CCC(=O)N1CCOCC1 | inactive
81 | COc1ccc(/C=N/NC(=O)C2CC2)c(OC)c1OC | inactive
82 | O=C(Nc1ncccn1)c1cccs1 | inactive
83 | COc1ccc(-n2c(-c3ccccc3)nc3ccccc3c2=O)cc1 | inactive
84 | CC(C)C(NC(=O)c1c(F)cccc1F)C(=O)NCc1ccncc1 (stereo not given) | inactive
85 | CC(NC(=O)c1ccccc1C(=O)O)c1ccc(-n2ccnc2)cc1 (stereo not given) | inactive
86 | COc1ccc(C)cc1NC(=O)NCCCCc1ccccc1 | 14.7 µM (active)
87 | CN(C)c1ccc(N/C=C/C(=O)C(F)(F)F)cc1 | 9.28 µM (active)
88 | CCN(C(=O)COC(=O)c1cc(S(=O)(=O)N2CCc3ccccc32)ccc1OC)C1CCS(=O)(=O)C1 (stereo not given) | inactive
89 | Cc1ccc(Cn2c(=N)c(S(=O)(=O)c3ccc(C)cc3)cc3c(=O)n4ccccc4nc32)cc1 | inactive
90 | CCOC(=O)N1CCN(C(c2cccnc2)c2ccc3cccnc3c2O)CC1 (stereo not given) | 11.7 µM (active)
91 | CN1C2C=C(N(C(=O)c3ccc(Cl)cc3)c3ccccc3)CC1CC2 (stereo not given) | inactive
92 | CCCOc1ccc(N/C=C/C(=O)C(C)(C)C)cc1 | inactive
93 | Cc1ccc(-n2ncc(C(=O)NC3CC3)c2C2CCN(C(=O)OC(C)(C)C)CC2)c(C)c1 | 10.4 µM (active)
94 | O=C(NCc1ccc2c(c1)OCO2)C(=O)NCC1OCCN1S(=O)(=O)c1ccc(F)cc1 (stereo not given) | inactive
95 | CN1c2ccc(C=O)c3c(C=O)ccc(c23)N(C)C1(C)C | 11.7 µM (active)
96 | Cn1c(SCC(=O)Nc2cccc(O)c2)nnc1-c1ccc(S(=O)(=O)N2CCOCC2)cc1 | inactive
97 | O=C1COc2ccc(S(=O)(=O)NCCc3ccc(Cl)cc3)cc2N1 | inactive
98 | N#Cc1c(-c2ccccc2)nc(SCc2ccc([N+](=O)[O-])cc2)[nH]c1=O | inactive
99 | CN(C(=O)c1cccc([N+](=O)[O-])c1)c1ccccc1C(=O)NCc1ccccc1 | inactive
100 | O=C(NCCCN1CCCC1=O)c1ccc(S(=O)(=O)Nc2ccccc2)cc1 | inactive
